Test [1] is described as follows: NCI Yeast Anticancer Drug Screen. Data for the rad50 strain (AID 155).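 Note: 0% = growth of vehicle-only cultures of the same strain.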 Particulars: S. cerevisiae rad50 strain growth inhibition, hits give high values. The gist of the method: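 Cells are treated with compound, grown, and their growth is then scored against vehicle-only cultures of the same repair-deficient yeast strain.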
The nature of test [2]: NCI Yeast Anticancer Drug Screen. Data for the mec2-1 strain (AID 157). The following applies: S. cerevisiae mec2-1 strain, hits give high values. The gist of the method:
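Compounds were applied to mec2-1 yeast cells. Their growth was then compared with that of vehicle-treated cultures to give growth inhibition.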

Test [3] is described as follows: NCI Yeast Anticancer Drug Screen. Data for the sgs1 mgt1 strain (AID 161).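 Note: 0% = growth of cultures given vehicle only.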 The following applies: S. cerevisiae sgs1 mgt1 strain, hits give high values. The gist of the method: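 Percent growth inhibition was derived by comparing compound-exposed mutant yeast with vehicle-exposed cultures. The strain carries alterations in DNA damage repair.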
Test [4] can be described thus: NCI Yeast Anticancer Drug Screen. Data for the cln2 rad14 strain (AID 165).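 Note: 0% = growth equal to vehicle treated cultures.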 Particulars: S. cerevisiae cln2 rad14 strain, hits give high values. The gist of the method: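 Strain: cln2 rad14 yeast, altered in cell cycle control and DNA damage repair. Read-out: growth inhibition vs vehicle.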
The nature of test [5]: NCI Yeast Anticancer Drug Screen. Data for the bub3 strain (AID 167). The following applies: S. cerevisiae bub3 mutant strain, hits give high values. Summed up:
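Part of a panel of yeast mutants defective in DNA damage repair or cell cycle regulation. Each strain is grown with compound, and inhibition is calculated relative to solvent-treated cultures.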

A short description of test [6]: NCI Yeast Anticancer Drug Screen. Data for the mlh1 rad18 strain (AID 175). Particulars: S. cerevisiae mlh1 rad18 strain growth inhibition, hits give high values. Summed up:
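A repair-deficient yeast strain is exposed to test compound, and growth is scored relative to vehicle-treated controls.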

Where [7] appears, read: at 5.0 µM (retest, dose inferred, filed as 0.5).
[8] abbreviates: at 50.0 µM (retest, dose inferred, filed as 5.0).

This is an account of results in PubChem BioAssay (NCI).

The structures appear in SMILES notation. About 79,000 compounds went through this panel and 15% of them were active in at least one assay; those are over-represented in the sample as a whole. A number with no mark means an inactive call. Active and inactive are the calls of the source. Cut-off read from the data, not from the text of the source: active = growth inhibition above about 70%; inactive = the rest.

Turning to `N=C(N)c1ccc(/C=C/c2ccc(C(=N)N)cc2)cc1`, the growth inhibition was 69% in test [1] (setting [7]); 80% (active) in test [1] (setting [8]); 85.8% (active) in test [1] (at 50.0 µM); 59% in test [2] (setting [7]); 91% (active) in test [2] (setting [8]); 81% (active) in test [2] (at 50.0 µM). For the same compound, the growth inhibition in test [3] (setting [7]) was 57%; in test [3] (setting [8]), 87% (active); in test [3] (at 50.0 µM), 74% (active); in test [4] (setting [7]), 75% (active); in test [4] (setting [8]), 84% (active); in test [4] (at 50.0 µM) it was 67.6%. Also, the growth inhibition was 82% (active) in test [5] (setting [7]); 94% (active) in test [5] (setting [8]); 87.5% (active) in test [5] (at 50.0 µM); 90% (active) in test [6] (setting [7]); 95% (active) in test [6] (setting [8]); 90.2% (active) in test [6] (at 50.0 µM).

In the case of `CCCCP(CCCC)(CCCC)=C(C(=O)OC)C(C(=O)OC)=C1SC(C(=O)OC)=C(C(=O)OC)S1`, the growth inhibition in test [1] (setting [7]) is 18%; in test [1] (setting [8]) it was 39%; in test [1] (at 50.0 µM), -4.9%; in test [2] (setting [7]) it was 4%; in test [2] (setting [8]), 16%; in test [2] (at 50.0 µM) it was 10.3%. Further, the growth inhibition in test [3] (setting [7]) is 63%; in test [3] (setting [8]) it was 26%; in test [3] (at 50.0 µM) it was -9.3%; in test [4] (setting [7]), 47%; in test [4] (setting [8]), 38%; in test [4] (at 50.0 µM) it was 13.1%. Moreover, the growth inhibition in test [5] (setting [7]) was 79% (active); in test [5] (setting [8]) it was 47%; in test [5] (at 50.0 µM) it was -7.6%; in test [6] (setting [7]) it was 23%; in test [6] (setting [8]) it was 51%; in test [6] (at 50.0 µM), 4.8%.

With `COC(=O)[C@@]12OC[C@]34[C@H]([C@@H](O)[C@@H]1O)[C@@]1(C)CC(=O)C(OC(=O)CC(=O)OC5=C(C)[C@@H]6C[C@H]7OC(=O)[C@H](OC(=O)/C=C(\C)C(C)C)[C@H]8[C@]9(C(=O)OC)OC[C@]78[C@H]([C@@H](O)[C@@H]9O)[C@@]6(C)CC5=O)=C(C)[C@@H]1C[C@H]3OC(=O)[C@H](OC(=O)/C=C(\C)C(C)C)[C@@H]24`, the growth inhibition in test [1] (setting [7]) was 45%; in test [1] (setting [8]) it was 98% (active); in test [1] (at 50.0 µM), 90.3% (active); in test [2] (setting [7]), 43%; in test [2] (setting [8]) it was 99% (active); in test [2] (at 50.0 µM), 92.3% (active). Also, the growth inhibition was 42% in test [3] (setting [7]); 98% (active) in test [3] (setting [8]); 92.5% (active) in test [3] (at 50.0 µM); 49% in test [4] (setting [7]); 98% (active) in test [4] (setting [8]); 89.6% (active) in test [4] (at 50.0 µM). For the same compound, the growth inhibition in test [5] (setting [7]) is 57%; in test [5] (setting [8]), 99% (active); in test [5] (at 50.0 µM), 92.2% (active); in test [6] (setting [7]), 58%; in test [6] (setting [8]), 97% (active); in test [6] (at 50.0 µM), 84.5% (active).

On to `FC(F)(F)c1cccc(Nc2ccc3cnc4ccccc4c3c2)c1`, for which the growth inhibition is 6% in test [1] (setting [7]); 92% (active) in test [1] (setting [8]); 94.7% (active) in test [1] (at 50.0 µM); -19% in test [2] (setting [7]); 97% (active) in test [2] (setting [8]); 95.2% (active) in test [2] (at 50.0 µM). The growth inhibition was -1% in test [3] (setting [7]); 97% (active) in test [3] (setting [8]); 96.6% (active) in test [3] (at 50.0 µM); -2% in test [5] (setting [7]); 95% (active) in test [5] (setting [8]); 95.2% (active) in test [5] (at 50.0 µM). For the same compound, the growth inhibition was 17% in test [6] (setting [7]), 95% (active) in test [6] (setting [8]) and 93.3% (active) in test [6] (at 50.0 µM).

As to `COC1OC(=O)CC1C1CC=C2C3CCC4CC(O)CCC4(C)C3CCC21C` (stereo not given), the growth inhibition in test [1] (setting [7]) is 1%; in test [1] (setting [8]) it was 44%; in test [1] (at 50.0 µM), 83.3% (active); in test [2] (setting [7]), 3%; in test [2] (setting [8]), 85% (active); in test [2] (at 50.0 µM), 74.4% (active). For the same compound, the growth inhibition in test [3] (setting [7]) is -22%; in test [3] (setting [8]) it was 86% (active); in test [3] (at 50.0 µM), 95% (active); in test [4] (setting [7]), -8%; in test [4] (setting [8]) it was 77% (active); in test [4] (at 50.0 µM), 62.6%. For the same compound, the growth inhibition was -5% in test [6] (setting [7]), 92% (active) in test [6] (setting [8]) and 88.4% (active) in test [6] (at 50.0 µM).

`O=c1c2ccccc2c2ccccc2c(=O)n1-c1cc2c3ccccc3ccc2c2ccccc12`: the growth inhibition is 12% in test [1] (setting [7]); 16% in test [1] (setting [8]); -16.2% in test [1] (at 50.0 µM); -11% in test [2] (setting [7]); 9% in test [2] (setting [8]); -12.8% in test [2] (at 50.0 µM). Besides, the growth inhibition is -4% in test [3] (setting [7]); 9% in test [3] (setting [8]); -2.4% in test [3] (at 50.0 µM); -11% in test [4] (setting [7]); -10% in test [4] (setting [8]); 68.2% in test [4] (at 50.0 µM). In addition, the growth inhibition was -12% in test [5] (setting [7]); -5% in test [5] (setting [8]); -66.5% in test [5] (at 50.0 µM); 5% in test [6] (setting [7]); 9% in test [6] (setting [8]); 37.8% in test [6] (at 50.0 µM).

For the compound `ClC1(c2ccccc2)c2ccccc2-c2ccccc21`, the growth inhibition in test [1] (setting [7]) was -26%; in test [1] (setting [8]), 98% (active); in test [1] (at 50.0 µM), 92.2% (active); in test [2] (setting [7]), 4%; in test [2] (setting [8]), 99% (active); in test [2] (at 50.0 µM), 95.6% (active). Also, the growth inhibition in test [3] (setting [7]) was -6%; in test [3] (setting [8]), 98% (active); in test [3] (at 50.0 µM) it was 83.9% (active); in test [4] (setting [7]) it was -1%; in test [4] (setting [8]) it was 92% (active); in test [4] (at 50.0 µM), 8.7%. Further, the growth inhibition in test [6] (setting [7]) is 0%; in test [6] (setting [8]) it was 94% (active); in test [6] (at 50.0 µM), 97.1% (active).

`[O-][N+]1=C2CCC/C(=N/O)C2(O)C2CCCCC21N1CCOCC1` (stereo not given): the growth inhibition in test [1] (setting [7]) was 26%; in test [1] (setting [8]), 20%; in test [1] (at 50.0 µM) it was -8.05%; in test [2] (setting [7]), 29%; in test [2] (setting [8]) it was 19%; in test [2] (at 50.0 µM), -39.8%. Moreover, the growth inhibition in test [3] (setting [7]) was 24%; in test [3] (setting [8]) it was 21%; in test [3] (at 50.0 µM), -2.1%; in test [4] (setting [7]), 23%; in test [4] (setting [8]), 26%; in test [4] (at 50.0 µM) it was 25.5%. The growth inhibition in test [6] (setting [7]) was 28%; in test [6] (setting [8]), 26%; in test [6] (at 50.0 µM) it was -3.2%.

On to `CC(C)C1=CC(=O)C(C)(C2C(O)CC3(C)C4CC=C5C(CCC(O)C5(C)C)C4(C)C(=O)CC23C)O1` (stereo not given), for which the growth inhibition in test [1] (setting [7]) is 65%; in test [1] (setting [8]), 80% (active); in test [1] (at 50.0 µM), 73.2% (active); in test [2] (setting [7]), 78% (active); in test [2] (setting [8]), 87% (active); in test [2] (at 50.0 µM), 74.5% (active). The growth inhibition was 64% in test [3] (setting [7]); 74% (active) in test [3] (setting [8]); 68.8% in test [3] (at 50.0 µM); 54% in test [4] (setting [7]); 83% (active) in test [4] (setting [8]); 75% (active) in test [4] (at 50.0 µM). Also, the growth inhibition in test [5] (setting [7]) is 78% (active); in test [5] (setting [8]), 86% (active); in test [5] (at 50.0 µM), 62.2%; in test [6] (setting [7]) it was 85% (active); in test [6] (setting [8]), 89% (active); in test [6] (at 50.0 µM), 69.4%.
